SMN2 splice enh: qHTS Assay for Enhancers of SMN2 Splice Variant Expression. HEK293 SMN2-luciferase splicing reporter, luminescence, 30-36 h. Potency, µM (titrated, usually from 46.1 µM), without a hit: at the top dose activity change, positive = activation, most hits filed as activators. 210,000 tested, 2.8% active. AID 1458, 2008; note: % of control where 0% means no effect; nearly all actives have a fitted effect of over 55% in size
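HEK293 cells carry an SMN2 minigene-luciferase reporter in which exon 7 inclusion puts luciferase in frame. Cells were seeded at 2000 cells/well, attached for 10-12 hours, then exposed to compounds for 30-36 hours at 37C before ONE-Glo luminescence.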
p53 reactivator: qHTS assay for re-activators of p53 using a Luc reporter | AID 504706, 2011 | Potency, µM (titrated, usually from 92.2 µM), without a hit: top-dose activity change, positive = activation, usual class: activators | 320,000 tested, 0.063% active | H1299 p53-A138V BP100-luciferase reporter, luminescence, 24 h; note: % of control where 0% means no effect; nearly all actives have a fitted effect of over 45% in size
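H1299 (p53-null), stable ts p53-A138V + BP100-Luc; 1000 cells/well, Opti-MEM/10% FBS; cpd 4 pt, 1:5; 24 h, 37 deg C, 5% CO2; detection reagent 10 min RT; luminescence.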
Rab9 promoter act: qHTS Assay for Rab9 Promoter Activators | Huh7 Rab9 promoter-luciferase reporter, luminescence, 24 h | Potency, µM (doses to about 9.22 µM), for the others: top-dose activation, negative = inhibition, most hits filed as activators | 320,000 tested, 2.8% active | AID 485297, 2010; note: % of control where 0% means no effect; nearly all actives have a fitted effect of over 60% in size
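Quantitative HTS format; Huh7 Rab9-luciferase reporter cells (1500/well) receive compound 2 h post-plating, incubate 24 h at 37 °C, then get luciferase reagent for 10 min before luminescence reading.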
FLuc modulator: qHTS profiling assay for firefly luciferase inhibitor/activator using purifed enzyme and Km concentrations of substrates (counterscreen for miR-21 project) | purified FLuc, Km substrates, luminescence inhibition | AID 588342, 2011 | 360,000 tested, 6.9% active | Potency, µM (top dose mostly 57.5 µM), inactives show at the highest dose activity change, negative = inhibition, hits mostly inhibitors;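 note: plate controls were vehicle for no effect and reference inhibitor for full effect; nearly all actives have a fitted effect of over 55% in size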
Target sequence (P08659 whole entry, looked up): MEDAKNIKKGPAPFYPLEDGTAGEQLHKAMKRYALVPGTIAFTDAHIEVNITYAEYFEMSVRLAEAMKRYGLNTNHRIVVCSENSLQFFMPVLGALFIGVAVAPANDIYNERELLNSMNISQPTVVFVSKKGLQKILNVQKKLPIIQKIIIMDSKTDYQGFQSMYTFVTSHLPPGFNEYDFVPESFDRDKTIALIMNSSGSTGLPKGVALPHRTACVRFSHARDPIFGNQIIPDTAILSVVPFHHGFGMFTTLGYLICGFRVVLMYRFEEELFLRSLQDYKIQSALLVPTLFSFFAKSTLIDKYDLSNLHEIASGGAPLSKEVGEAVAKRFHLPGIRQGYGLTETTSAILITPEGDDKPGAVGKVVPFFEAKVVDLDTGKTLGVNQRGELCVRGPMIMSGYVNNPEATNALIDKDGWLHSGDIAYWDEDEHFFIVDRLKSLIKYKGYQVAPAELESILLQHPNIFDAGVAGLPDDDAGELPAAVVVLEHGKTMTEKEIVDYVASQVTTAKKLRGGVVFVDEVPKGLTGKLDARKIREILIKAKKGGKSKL
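Biochemical qHTS of compounds, final roughly 60 µM downward over six points, against 10 nM purified firefly luciferase using Km concentrations of substrates (10 uM D-luciferin, 10 uM ATP) in Tris acetate pH 7.5 buffer; luminescence output.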
ELG1 genotox: qHTS screen for small molecules that induce genotoxicity in human embryonic kidney (HEK293T) cells expressing luciferase-tagged ELG1; 330,000 tested, 1.3% active; Potency, µM (highest dose often 46 µM), for inactives: at the highest dose activity change, positive = activation, usual class: activators; HEK293T ELG1-luciferase reporter, luminescence, 16 h; note: % of control where 0% means no effect; nearly all actives have a fitted effect of over 60% in size
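Step 1: seed 2,000 HEK293T ELG1-luciferase cells per well. Step 2: add compound or DMSO, incubate 16 hr at 37 °C. Step 3: ONE-Glo, 30 min at room temperature, read luminescence.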
NPC1 promoter act: qHTS Assay for NPC1 Promoter Activators | Huh7 NPC1 promoter luciferase reporter, 24 h | Potency, µM (doses to about 9.22 µM), without a hit: at the highest dose activation, actives largely listed as activators | 320,000 tested, 2.4% active | AID 485313, 2010; note: % of control where 0% means no effect; nearly all actives have a fitted effect of over 60% in size
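Huh7 cells stably carrying NPC1 promoter–luciferase, plated in Opti-MEM with 10% FBS for 2 h, were exposed to compound in DMSO for 24 h at 37 °C; luciferase reagent was added for 10 min and luminescence read.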
* = called active by the depositor; [ ] = remark or other dose. The list is not random: actives were taken first. Their share in the collection is about 7.4%. Calls come from the whole dose curve; as a rule, active = well fitted curve in the direction sought with a large enough effect; inconclusive = small, poorly fitted or top-dose-only effect, or another doubt; inactive = no such curve, though single readings can be large; an effect the other way counts as inactive or inconclusive. Potency is the fitted concentration of half-maximal effect.

Cc1cc2c(cc1S(=O)(=O)N(C)CC(=O)Nc1ccc(C#N)cc1)OCC(=O)N2 was read as FLuc modulator 1%.
`CCN(CC)CCN(C(=O)c1ccc2ncsc2c1)c1nc2cc3c(cc2s1)OCO3` gave p53 reactivator 19%, Rab9 promoter act inconclusive, FLuc modulator 9.5µM*, ELG1 genotox 2.9µM* and NPC1 promoter act 0.71µM*.
For O=C(/C=C/c1ccc(F)cc1)NC(=S)NNC(=O)c1cnccn1 the results were p53 reactivator 3%, Rab9 promoter act -23%, FLuc modulator inconclusive, ELG1 genotox -6% and NPC1 promoter act -17%.
Screening Cc1cc(NCCCn2ccnc2)n2nc(C)c(-c3ccccc3)c2n1 returned SMN2 splice enh 9%, p53 reactivator 21%, Rab9 promoter act inconclusive, FLuc modulator 9.5µM*, ELG1 genotox 16% and NPC1 promoter act 29%.
For COC(=O)N/N=C\c1ccccc1OC/C=C/c1ccccc1 the results were p53 reactivator inconclusive, Rab9 promoter act 29%, FLuc modulator 17µM*, ELG1 genotox inconclusive and NPC1 promoter act inconclusive.
O=C(O)c1ccc(Nc2ncnc3ccccc23)cc1 was read as p53 reactivator 3%, Rab9 promoter act 12%, FLuc modulator inconclusive, ELG1 genotox 2% and NPC1 promoter act -3%.
Screening Cc1cc(C)cc(NC(=O)CSc2nc(=O)n(CCCN3CCOCC3)c3c2CCCC3)c1 returned p53 reactivator -1%, Rab9 promoter act 0%, FLuc modulator 3%, ELG1 genotox 0% and NPC1 promoter act -2%.
For Cc1c(NC(=O)c2cccc(NC(=O)COc3ccccc3C#N)c2)c(=O)n(-c2ccccc2)n1C the results were p53 reactivator -2%, Rab9 promoter act 4µM*, FLuc modulator 1.3µM*, ELG1 genotox -3% and NPC1 promoter act 2.2µM*.
For Cc1c(/C=N/Nc2ccc(C(=O)O)cc2)c2ccccc2n1C the results were p53 reactivator 12%, Rab9 promoter act 1.4µM*, FLuc modulator 11µM*, ELG1 genotox inconclusive and NPC1 promoter act 2.2µM*.
For Fc1cccc(/C=N/Nc2ccc3ccccc3n2)c1 the results were SMN2 splice enh 2.5µM*, p53 reactivator inconclusive, Rab9 promoter act inconclusive, FLuc modulator 0.48µM*, ELG1 genotox inconclusive and NPC1 promoter act 1.1µM*.
COc1ccc2c(=O)cc(-c3ccccc3F)oc2c1 was read as p53 reactivator -2%, Rab9 promoter act inconclusive, FLuc modulator 21µM*, ELG1 genotox inconclusive and NPC1 promoter act inconclusive.
`COc1cccc(NC(=O)COC(=O)c2c(F)cccc2F)c1` gave SMN2 splice enh 14%, p53 reactivator 11%, Rab9 promoter act -3%, FLuc modulator 11µM*, ELG1 genotox 2% and NPC1 promoter act -2%.
`COc1cc(NC(=O)CSc2ncc(S(=O)(=O)c3ccc(Br)cc3)c(=O)[nH]2)cc(OC)c1` gave SMN2 splice enh -9% and FLuc modulator inconclusive.
Screening COC(=O)C1=C(C(=O)OC)[C@@H]2N(C)c3ccccc3[C@@]23C[C@@H](C(=O)OC)N(S(=O)(=O)c2c(C)noc2C)C3=N1 returned SMN2 splice enh -1%[9.22 µM].
Screening Cc1ccc(Cn2ccc(C3CC3)n2)cc1 returned SMN2 splice enh inconclusive, p53 reactivator 11%, Rab9 promoter act inconclusive, FLuc modulator 17µM*, ELG1 genotox 24% and NPC1 promoter act inconclusive.
`CN(C)/C=N/c1c(C#N)cnn1-c1nc2ccccc2s1` gave SMN2 splice enh -10%, p53 reactivator 18%, Rab9 promoter act 0.13µM*, FLuc modulator -8%, ELG1 genotox 13% and NPC1 promoter act 0.11µM*.
Screening O=C(Nc1nnc(S(=O)(=O)N2CCCc3ccccc32)s1)c1ccccc1Cl returned FLuc modulator 3%.
COc1ccc(CCN(C)C(=O)c2ccc(COc3ccccc3)o2)cc1OC was read as p53 reactivator -5%, Rab9 promoter act 11%, FLuc modulator 3%, ELG1 genotox 0% and NPC1 promoter act -2%.
`COc1ccc(C(=O)NCC(=O)OCC(=O)c2ccc3c(c2)OCCO3)cc1` gave SMN2 splice enh -8%, p53 reactivator 1%, Rab9 promoter act 0%, FLuc modulator -18%, ELG1 genotox 3% and NPC1 promoter act 3%.
Screening Cc1cc2c(cc1C)CN(c1ccccc1)C2 returned p53 reactivator inconclusive, Rab9 promoter act 1µM*, FLuc modulator 0.67µM*, ELG1 genotox 2.3µM* and NPC1 promoter act 1.1µM*.
O=C(O)/C=C/C(=O)NCCc1ccccc1 was read as SMN2 splice enh -3%, p53 reactivator 0%, Rab9 promoter act -1%, FLuc modulator -4%, ELG1 genotox 0% and NPC1 promoter act -2%.
CCOc1ccc(-c2nc(C#N)c(NC3CC3)o2)cc1 was read as SMN2 splice enh 27%, p53 reactivator inconclusive, Rab9 promoter act inconclusive, FLuc modulator 15µM*, ELG1 genotox 30% and NPC1 promoter act 13%.
`CCCN1CCN(S(=O)(=O)c2ccc3c(c2)NC(=O)C(C)C(=O)N3)CC1` (stereo not given) gave Rab9 promoter act 0%, FLuc modulator 6%, ELG1 genotox inconclusive and NPC1 promoter act -3%.
Screening Cc1ccc(C2=N/C(=C\c3c(C)nn(-c4ccccc4)c3N3CCCC3)C(=O)O2)cc1 returned SMN2 splice enh 3%, p53 reactivator 1%, Rab9 promoter act -3%, FLuc modulator 0%, ELG1 genotox 1% and NPC1 promoter act 2%.
`Cn1cc(-c2nc3cnc(Oc4cccc(Cl)c4)nc3n(CCC#N)c2=O)c2ccccc21` gave SMN2 splice enh 7%.
`O=C(Nc1ccc(NC(=O)c2cccs2)cc1)c1ccc2c(c1)OCO2` gave p53 reactivator 1%, Rab9 promoter act -9%, FLuc modulator 2%, ELG1 genotox inconclusive and NPC1 promoter act -9%.
